UbGFP stabilizer = ubiquitin-GFP accumulation via proteasome inhibition | 67,000 tested, under 10 active | AID 526 | Ubiquitin-GFP reporter cells, proteasome inhibition, GFP fluorescence; response scale: untreated = 0%, 10 µM MG-132 = 100% | Potency, µM (series often up to 45.9 µM), for inactives: at the highest dose activation (GFP accumulation), usual class: activators; active means well fitted activation curve with a large enough effect, not every such curve was filed as active; inconclusive means small, poorly fitted or top-dose-only effect, or another doubt; inactive means no such curve, though single readings can be large or run the other way; further: potency means the concentration at half of the fitted maximal effect
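U2OS cells stably expressing ubiquitin(G76V)-GFP, seeded overnight in 0.5% FBS medium, were exposed to compounds (qHTS, 46 uM to 2.9 nM) for 4 hr at 37 °C. GFP-positive cells were counted by laser cytometry (488 ex/515 em), normalized between basal and 10 uM MG-132.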
GFP derepression = derepresses silenced GFP locus in mouse C127i cells | Potency, µM (titrated, usually from 46.1 µM), inactives show at the highest dose GFP derepression (activation) | AID 597 | 68,000 tested, 0.09% active | mouse C127i GFP locus derepression, cytometry, 30 h; further: % of control where 0% means no effect
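Murine C127i mammary cells carrying a silenced, stably integrated CMV-driven GFP reporter were treated with compound for 30 hours at 37 C. After PBS washes, GFP-positive cells were counted by laser-scanning microplate cytometry.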
HBB splice mod = alters splicing of the hemoglobin beta chain; HBB splicing reporter cell assay, activation; EGFP reporter with mutant IVS2-654 intron; response scale: normalised to 500 nM splice-correcting PNA; Potency, µM (doses to about 46.1 µM), inactives show top-dose activation, actives largely listed as activators; 65,000 tested, 0.06% active; AID 925; further: potency means the concentration at half of the fitted maximal effect; 0% is about no effect
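HeLa cells stably expressing EGFP interrupted by mutant beta-globin intron 2 (IVS2-654), 500/well in 2% FCS. Treated with compound for 2 days at 37C. Splicing correction scored as total well GFP intensity (488 nm excitation, 500-520 nm emission); 500 nM antisense PNA served as control.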
The depositor's hits bear a star; ? = inconclusive; · = not tested or not shown; ! = a repeat was not active; [ ] = another dose, or the depositor's remark. This is a sample that favours compounds with a hit; in the whole collection about 0.12% have one here. Unless noted, the call rests on the fitted dose curve; in most records, active means well fitted curve in the direction sought with a large enough effect; inconclusive means small, poorly fitted or top-dose-only effect, or another doubt; inactive means no such curve, though single readings can be large; an effect the other way counts as inactive or inconclusive.

SMILES	UbGFP stabilizer	GFP derepression	HBB splice mod
CCOC(=O)NC(=O)CSc1nc(C)cc(C(F)(F)F)c1C#N	-0.4%	-0.1%	·
Clc1ccc([C@@H](c2ccccc2Cl)C(Cl)Cl)cc1	-1.2%	0.0%	-0.7%
C=CCn1c(NC(=O)c2ccccc2)c(C#N)c2nc3ccccc3nc21	-2.9%	9.3%	25.1µM*
Cc1coc(NC(=O)CSc2nc(-c3ccncc3)cc(C(F)(F)F)c2C#N)n1	-2.0%	10µM*	·
COc1cccc(Nc2ncc3ncc(=O)n(Cc4cccs4)c3n2)c1	1.8%	7.4%[9.22 µM]	0.4%
COc1cc(/C=C(/C#N)c2ccc(F)cc2)ccc1OCc1ccc(C(=O)O)o1	-1.6%	-3.2%	-0.8%
CCCCC/C=C\C[C@H](O)/C=C\c1cccc(C[C@H](O)CCCCO)n1	1.6%	-2.1%	0.0%
COc1cccc(Nc2ncc3nc(-c4cccs4)c(=O)n(-c4ccccc4)c3n2)c1	?	3.98µM*	10µM*
Cc1cccc(N2C(=O)c3cccc4c(N(C)CCO)ccc(c34)C2=O)c1	-4.2%[9.17 µM]	0.0%	20µM*
C=C1C[C@@]23C[C@]1(O)CC[C@@H]2[C@]12C=C[C@@H](O)[C@@](C)(C(=O)O1)[C@@H]2[C@@H]3C(=O)O	1.3%	-4.7%[9.22 µM]	·
O=C1C=CC2=C3c4cc(O)c(O)cc4C[C@@]3(O)COC2=C1O	-4.2%	-2.3%[9.22 µM]	·
Cc1ccc(C(=O)[C@@H]2[C@@H]3[C@@H](C(=O)[C@@H]4OC[C@H]3O4)[C@@H]3C=Cc4ccccc4N23)cc1	0.3%	-2.4%[9.22 µM]	·
Cc1nc(N)[nH]c(=O)c1CCC(=O)OCC(C)C	2.3%	-1.2%	-1.0%
COc1ccc(-c2nc3cnc(Nc4cccc(OC)c4)nc3n(CCC#N)c2=O)cc1	?	5.0%[9.22 µM]	?
CC(C)C[C@H](NC(=O)[C@@H](O)[C@@H](N)Cc1ccccc1)C(=O)O	1.5%	-0.6%	1.4%
COC(=O)C1=C(N)Oc2cc(C)oc(=O)c2C1c1ccncc1 (stereo not given)	·	0.9%[20.6 µM]	·
COc1ccc2c(c1OC)C(=O)N(c1cccc(C)c1)C2=O	-4.8%	2.5%	-3.1%
COc1cccc(Nc2ncc3nc(-c4ccc(Cl)cc4)c(=O)n(CCC#N)c3n2)c1	?	0.6%[9.22 µM]	10µM*
COc1ccc(N(C)S(=O)(=O)c2ccc3c(c2)CCC(=O)N3)cc1	-3.9%	-1.4%	-0.7%
C=CCN1CCc2c(cc(O)c(O)c2Br)[C@H](c2ccccc2)C1	-8.9%	-1.1%	0.6%
O=C(CCc1ccc(O)cc1)c1c(O)cc(O)cc1O[C@@H]1O[C@@H](CO)[C@@H](O)[C@@H](O)[C@H]1O	1.3%	-2.3%[9.22 µM]	·
O=C1c2c(O)cc(O)cc2O[C@@H](c2ccc(O)c(O)c2)[C@H]1O	4.1%	0.5%	0.6%
CC[C@]1(O)C[C@H]2CN(CCc3c([nH]c4ccccc34)[C@](C(=O)OC)(c3cc4c(cc3OC)N(C)[C@@H]3[C@](O)(C(=O)OC)[C@H](OC(C)=O)[C@]5(CC)C=CCN6CC[C@]43[C@@H]65)C2)C1	-1.7%	-2.2%	-0.5%
COC(=O)/C(=C1/Oc2cc(C)oc(=O)c2S1)C(F)(F)F	·	10µM*	·
C=CCn1c(NC(=O)c2ccccc2Cl)c(C#N)c2nc3ccccc3nc21	6.7%	-2.6%	?
SMILES	UbGFP stabilizer	GFP derepression	HBB splice mod
CCN1C(=O)c2cccc3c(NC(=O)C4CCCCC4)ccc1c23	·	-4.6%	0.2%[0.369 µM]
CCN(CC)CCC[C@H](C)Nc1c2ccc(Cl)cc2nc2ccc(OC)cc12	3.1%[20.5 µM]	12.6µM*!	12.6µM*
CCNC(=O)[C@@H]1O[C@@H](n2cnc3c(NCc4ccccc4)ncnc32)[C@@H](O)[C@H]1O	4.3%	-1.2%	0.9%
CCCCCC[C@@H]([C@H](C)O)n1cnc2c(N)ncnc21	9.5%	0.0%	-1.7%
CCN1C(=O)c2cccc3c(NC(=O)c4ccc5c(c4)OCCO5)ccc1c23	14.8%	12.6µM*	-0.5%
Nc1ccn([C@@H]2O[C@@H](CO)[C@@H](O)[C@H]2O)c(=O)n1	10.1%	-1.1%	1.4%
CCN(CC)c1ccc2cc(-c3nnc(-c4ccncc4)o3)c(=O)oc2c1	·	2µM*	·
O=C(/C=C\c1ccc(O)c(O)c1)OCCc1ccccc1	1.0%	-0.1%	0.7%
COc1ccc(CNC(=O)C(C#N)c2nc3ccccc3nc2N2CCCC2)cc1 (stereo not given)	?	?	12.6µM*
N#Cc1c(C(F)(F)F)cc(-c2ccco2)nc1SCc1ccccn1	-3.7%	?	15.8µM*
N.N.N.N.N.N.N.N.N.N.N.N.N.N.O.O.[Ru].[Ru].[Ru]	-1.2%	-2.2%	-1.2%
COc1ccc(CNC(=O)C(C#N)c2nc3ccccc3nc2N2CCN(C)CC2)cc1 (stereo not given)	6.2%	2.6%	-1.4%
CCN(CC)c1ccc2cc(C(=O)Nc3ccccn3)c(=O)oc2c1	·	-2.6%[20.6 µM]	·
Cc1c(Cl)cccc1NC(=O)c1cc(-c2ccc(O)cc2)on1	-4.6%	-3.4%	-0.8%
COc1ccc(-n2c(=O)c(-c3cccs3)nc3cnc(Nc4ccccc4)nc32)cc1	19.9%	-2.7%[9.22 µM]	10.4%
CC1=CC(=O)C2=C(C)CC[C@@H]3[C@H](OC(=O)[C@H]3C)[C@H]12	3.1%	2.3%[9.22 µM]	·
CC(=O)[C@]1(O)CC[C@@H]2[C@H]3C[C@@H](C)C4=CC(=O)CC[C@@]4(C)[C@H]3[C@@H](O)C[C@]21C	2.0%[9.17 µM]	-1.3%[9.22 µM]	4.6%[9.22 µM]
CCNc1ncc2nc(-c3cccs3)c(=O)n(C)c2n1	28.3%	0.0%[9.22 µM]	3.0%
O=C(O)Cn1c(=O)oc2cc(S(=O)(=O)NC3CCCCC3)ccc21	-3.8%	·	-0.2%
COc1cccc(Nc2ncc3nc(-c4cccs4)c(=O)n(Cc4cccs4)c3n2)c1	1.8%	-0.5%[9.22 µM]	12.6µM*
Nc1nc2n[nH]nc2c(=O)[nH]1	20.4%[20.5 µM]	7.3%[20.6 µM]	0.794µM*
CN(C)S(=O)(=O)c1ccc2c(c1)/C(=C/c1cc3c([nH]1)CCCC3)C(=O)N2	1.3%	15.8µM*	3.98µM*
Oc1c([C@H](Nc2ccccn2)c2ccccc2)ccc2cccnc12	-3.5%[9.17 µM]	5.7%[9.22 µM]	2.4%[9.22 µM]
C[C@]12C=CC(=O)C=C1CC[C@@H]1[C@H]3C[C@@H](O)[C@](O)(C(=O)CO)[C@]3(C)C[C@H](O)[C@]12F	-3.3%	-1.7%	0.6%
S=C([S-])NCCNC(=S)[S-].[Zn+2]	·	·	2.5%
SMILES	UbGFP stabilizer	GFP derepression	HBB splice mod
CCN(CC)CCNc1ccnc2cc(Cl)ccc12	-1.0%	3.4%	-0.8%
CCNc1ncc2nc(-c3cccs3)c(=O)n(-c3ccccc3)c2n1	?	8.1%[9.22 µM]	12.6µM*
CC(C)C1=CC2=CC[C@H]3[C@@](C)(CCC[C@]3(C)C(=O)O)[C@@H]2CC1	-2.5%	2.2%[9.22 µM]	·
N#C/C(=C/c1ccc(N2CCCCCC2)o1)c1ccc(F)cc1	-0.1%	3.16µM*	?
Oc1c(C(Nc2ccccn2)c2ccccn2)ccc2cccnc12 (stereo not given)	0.0%	5.01µM*	-0.8%
COc1cc(/C=C\C(=O)CC(=O)/C=C\c2ccc(O)c(OC)c2)ccc1O	11.3%	-4.7%[9.22 µM]	·
COc1ccc2c(c1)c1c(C)c3cnccc3c(C)c1n2CCCN	0.6%[9.17 µM]	?	0.1%[9.22 µM]
N#Cc1c(C(F)(F)F)cc(-c2ccco2)nc1SCc1ccncc1	-7.5%	18.2%	22.0%[57.5 µM]
O=C(O)CCCCCC[C@@H]1C(=O)NC(=O)N1CC[C@@H](O)C1CCCCC1	-3.6%	-1.7%	-0.2%
